The record followed here is PubChem BioAssay (NCATS).

Test [1] relates to CRL-7250. Nature of the test: Cytotoxic Profiling of Annotated Libraries Using Quantitative High-Throughput Screening (AID 1296008). For max response: % is set by controls: 0 for no effect and ±100 for the full control effect. Note: nearly all actives have a fitted effect of over 60% in size. Note: potency is the fitted concentration of half-maximal effect. The note with it: Five cell lines viability, CellTiter-Glo ATP luminescence, 48-72 h; max response: active compounds read low. Put shortly: (§1)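 Cytotoxicity was measured as CellTiter-Glo ATP luminescence, read after 10 min at room temperature. Compound treatment of the cells lasted 48 or 72 hr at 37 degrees Celsius in a qHTS format.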
On the technique in general: ATP-based viability assays read luminescence as a measure of living cells.

The test system of test [2] is HEK293. The test is described as above. The settings on record: Five cell lines viability, CellTiter-Glo ATP luminescence, 48-72 h; max response: active compounds read low. Put shortly: as §1
Test [3] concerns C33A. Nature of the test: Primary qHTS to identify gynecologic anti-cancer compounds using libraries of approved drugs and bioactive compounds (AID 1345084). Note: nearly all actives have a fitted effect of over 55% in size. Note: potency is the fitted concentration of half-maximal effect. The note with it: Gynecologic cancer cell panel viability, ATPlite luminescence, 48 h; series mostly up to 57.5 µM. The method in brief:
(§2)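 Five-point cytotoxicity, 48 h drug exposure at 37 C, 5% CO2, on cells seeded 16 h beforehand. ATP content read by ATPlite luminescence.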
On the technique in general: Quantitative high-throughput screening tests each substance at several concentrations.

Test [4] has as its system CAOV3. The description is as above. The note with it: Gynecologic cancer cell panel viability, ATPlite luminescence, 48 h; series mostly up to 57.5 µM. Put shortly:
as §2

Test [5] concerns CASKI. The test is described as above. The settings on record: Gynecologic cancer cell panel viability, ATPlite luminescence, 48 h; series mostly up to 57.5 µM. The method in brief: as §2
Test [6] deals with Es-2. The test is described as above. The settings on record: Gynecologic cancer cell panel viability, ATPlite luminescence, 48 h; series mostly up to 57.5 µM. The method in brief:
as §2

In test [7] the test system is HeLa. The description is as above. The note with it: Gynecologic cancer cell panel viability, ATPlite luminescence, 48 h; series mostly up to 57.5 µM. Put shortly: as §2
The subject of test [8] is Hek293T. Described as above. The settings on record: Gynecologic cancer cell panel viability, ATPlite luminescence, 48 h, control line for the selectivity index; series mostly up to 57.5 µM. Put shortly:
as §2

For test [9], the system named is JEG-3. The test is described as above. The settings on record: Gynecologic cancer cell panel viability, ATPlite luminescence, 48 h; series mostly up to 57.5 µM. The method in brief: as §2
In test [10] the test system is OV90. Described as above. The settings on record: Gynecologic cancer cell panel viability, ATPlite luminescence, 48 h; series mostly up to 57.5 µM. Put shortly:
as §2

The subject of test [11] is PA-1. Described as above. The settings on record: Gynecologic cancer cell panel viability, ATPlite luminescence, 48 h; series mostly up to 57.5 µM. Put shortly: as §2
For test [12], the system named is NIH3T3. Nature of the test: Cytotoxic Profiling of Annotated Libraries Using Quantitative High-Throughput Screening (AID 1296008). For max response: % is set by controls: 0 for no effect and ±100 for the full control effect. Note: nearly all actives have a fitted effect of over 60% in size. Note: potency is the fitted concentration of half-maximal effect. The settings on record: Five cell lines viability, CellTiter-Glo ATP luminescence, 48-72 h; max response: active compounds read low. Put shortly: as §1
In test [13] the test system is HaCat. Described as above. The settings on record: Five cell lines viability, CellTiter-Glo ATP luminescence, 48-72 h; max response: active compounds read low. The method in brief: as §1
For test [14], the system named is KB-3-1. The test is described as above. The note with it: Five cell lines viability, CellTiter-Glo ATP luminescence, 48-72 h; max response: active compounds read low. Put shortly:
as §1

The test system of test [15] is HACAT. Put plainly: qHTS assay to identify novel small-molecules to repurpose for Merkel cell carcinoma treatment (AID 1296009). Note: nearly all actives have a fitted effect of over 60% in size. The settings on record: MCC and control cell lines, CellTiter-Glo viability, 72 h; at 44.8 µM (top of the series) unless noted. Put shortly:
(§3)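 Cell viability, measured as CellTiter-Glo luminescence, was normalized between DMSO and no-cell wells. The cells had been exposed to 8- or 11-point compound dilutions for 72 hr at 37 degree celsius.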

Test [16] relates to NIH3T3. Described as above. The settings on record: MCC and control cell lines, CellTiter-Glo viability, 72 h; series mostly up to 44.8 µM. The method in brief: as §3

Inconclusive results are not listed. Unmarked numbers belong to inactive results. Active and inactive are the calls of the source. Calls come from the whole dose curve; as a rule, active = well fitted curve in the direction sought with a large enough effect; inconclusive = small, poorly fitted or top-dose-only effect, or another doubt; inactive = no such curve, though single readings can be large; an effect the other way counts as inactive or inconclusive.

As to `CN(C)CCOC(C)(c1ccccc1)c1ccc(Cl)cc1` (stereo not drawn), the Potency was 25.9 µM (active) in [1] and 20.6 µM (active) in [2]. The Potency result in test [3], in test [4], in [5], in test [6], in test [7] and in test [8] was “inactive” in each case. Also, the Potency result in [9], in [10] and in test [11] was “inactive” throughout.

Turning to `Cc1nc(C#Cc2ccnc(Cl)c2)c(C)n1-c1ccc(F)cc1`, the figures for the Potency in test [1] and in [2] were 18.4 µM (active) and 7.31 µM (active), respectively. In test [12], the max response was -10.7%. For the same compound, the Potency entry in [4], in [5], in test [6], in test [7], in test [9] and in test [10] was “inactive” throughout. The Potency result in test [11] was “inactive”.

For `CC1CCC/C=C/C(=O)c2c(O)cc(O)cc2CC(=O)O1` (stereo not drawn), the Potency is 7.31 µM (active) in [1]; 4.11 µM (active) in [2]; 14.6 µM (active) in [12]; 11.2 µM (active) in [3]; 14.1 µM (active) in test [8]; 14.1 µM (active) in test [9]. Also, the Potency in test [11] was 5.62 µM (active). Also, the Potency result in test [5] was “inactive”.

In the case of `CCn1c2ccccc2c2cc(Nc3ccnc(NCCCN4CCOCC4)n3)ccc21`, the Potency in test [1] is 18.4 µM (active); in [2], 9.2 µM (active). In addition, the Potency result in [3], in test [5] and in [7] was “inactive” each time.

`O=C(NO)c1cnc(N2CCN(S(=O)(=O)c3ccc4ccccc4c3)CC2)nc1`: the results for the Potency in test [1], in test [12] and in test [10] were 7.96 µM (active), 2.24 µM (active) and 3.98 µM (active), respectively. Also, the max response in test [2] is -106%. Moreover, the Potency entry in test [4] was “inactive”.

With `CCC(C)C1NC(=O)C(Cc2ccccc2)NC(=O)C(CCCCCC(=O)C(O)CO)NC(=O)C2CCCCN2C1=O` (stereo not drawn), in [1], the max response is -4.29%. In addition, the outcome in test [13], in [14] and in test [12] was inactive. Besides, the outcome in [15] is “inactive [at 17.4 µM]”. The Potency result in test [16], in test [3], in [4], in [5], in [6] and in test [7] was “inactive” each time. The Potency result in [8] and in test [9] was “inactive” in each case.

As to `COC(=O)c1ccc2c(c1)[nH]c1ncnc(NCCCN3CCCCC3)c12`, the results for the max response in test [1] and in [14] were -8.38% and -20.2%, respectively. Besides, the compound was called inactive in test [13], in [12] and in [15]. Also, the Potency entry in [16], in test [3], in [4], in test [5], in test [6] and in test [7] was “inactive” each time. The Potency result in test [8], in [9] and in [10] was “inactive” throughout.

With `C=C1C(=O)O[C@@H]2C(OC(=O)/C(C)=C\C)/C(C)=C\C(=O)/C=C(\C)C[C@H](O)[C@@H]12` (stereo partly drawn), the Potency was 10.1 µM (active) in test [1]; 2.55 µM (active) in test [2]; 9.04 µM (active) in [12]; 11.2 µM (active) in [8]; 10 µM (active) in test [11]. Further, the Potency entry in [7] and in test [10] was “inactive” throughout.

With `COCC(=O)NC/C=C/c1ccc2ncnc(Nc3ccc(Oc4ccc(C)nc4)c(C)c3)c2c1`, the Potency in test [1] was 9.2 µM (active); in test [2] it was 14.6 µM (active). The Potency entry in test [3], in test [6], in test [7], in [8], in [9] and in test [10] was “inactive” in each case. In addition, in test [11], the Potency result was “inactive”.

On to `O=C1Nc2nc(-c3c(O)cccc3OCC3CC3)cc([C@@H]3CCCNC3)c2CO1`, for which, in test [1], the max response was -29.4%. For the same compound, the Potency in test [2] is 20.6 µM (active). The Potency entry in test [7] and in test [9] was “inactive” each time.

With `CC(C)(C)c1ccc2c(c1)CC[C@H]2NC(=O)Nc1cccc2[nH]ncc12`, the max response in test [1] was -3.64%; in test [14], -1.56%. Further, the compound was called inactive in test [13], in [12] and in test [15]. Further, the Potency entry in test [16], in test [3], in [4], in [5], in [6] and in test [7] was “inactive” throughout. Besides, the Potency entry in test [8], in [9] and in test [10] was “inactive” each time.

Regarding `Cn1ncc(Cl)c1-c1cc(C(=O)N[C@H](CN)Cc2ccc(F)c(F)c2)sc1Cl`, the max response in test [1] was -4.08%. Further, the figures for the Potency in [2] and in test [3] were 1.3 µM (active) and 5.62 µM (active), respectively. For the same compound, the Potency result in test [4], in test [6], in test [7], in test [9] and in [11] was “inactive” each time.

`Nc1nc(NC2CC2)cc(-c2cccc(Cl)c2Cl)n1`: the max response in test [1] was -27.4%. Moreover, the results for the Potency in [2], in test [7] and in test [11] were 18.4 µM (active), 20 µM (active) and 28.2 µM (active), respectively. Also, the Potency entry in test [3] and in [10] was “inactive” throughout.

As for `CC(C)=CCCC1(C)/C=C/C(OC(=O)C=C(C)C)C(C)(O)/C=C/C(=O)/C(CO)=C\C1` (stereo not drawn), the max response in test [1] is -29.1%. The Potency in [2] is 2.52 µM (active); in [8], 8.91 µM (active).

Regarding `c1ccc(-c2ccc(CNc3nc(-c4ccccn4)nnc3-c3ccccc3)cc2)cc1`, the Potency in [1] was 5.8 µM (active); in test [2], 5.17 µM (active); in [12] it was 3.66 µM (active); in test [3], 12.6 µM (active); in [5], 11.2 µM (active); in [6] it was 17.8 µM (active). Further, the Potency in test [10] was 7.08 µM (active). The Potency result in test [9] was “inactive”.

As for `OC1C=C2C3CN(Cc4cc5c(cc43)OCO5)C2CC1O` (stereo not drawn), the Potency was 8.2 µM (active) in [1]; 6.51 µM (active) in test [2]; 25.1 µM (active) in [6]; 8.91 µM (active) in [8]; 14.1 µM (active) in test [11]. Besides, the Potency entry in [4], in test [5] and in test [9] was “inactive” throughout.

Take `C=C1CCC2C(C)(C(=O)O)CCCC2(C)C1CCC1=CCOC1=O` (stereo not drawn): the result in test [1], in test [13], in test [12] and in [15] was inactive. The max response in [14] was -6.84%. In addition, the Potency entry in [16], in test [3], in test [4], in test [5], in [6] and in [7] was “inactive” in each case. Besides, the Potency result in test [8], in [9], in test [10] and in test [11] was “inactive” each time.

With `N[C@@H]1c2cccnc2[C@H](OC(=O)N2CCC(n3c(=O)[nH]c4ncccc43)CC2)CC[C@H]1c1cccc(F)c1F`, the max response in test [1] was -0.901%; in [14], 4.19%. The result in test [13], in test [12] and in [15] was inactive. In addition, the Potency entry in [16], in test [3], in test [4], in test [5], in [6] and in [7] was “inactive” each time. The Potency result in test [8], in [9], in test [10] and in test [11] was “inactive” in each case.

With `C=C(C(=O)OC)[C@@H]1CC=C2C=CC(=O)[C@H](C)[C@@]2(C)C1`, the max response was 4.23% in test [1] and -5.91% in test [14]. Besides, the call in [13], in test [12] and in test [15] was inactive. Moreover, the Potency result in test [16], in test [3], in [4], in test [5], in [6] and in test [7] was “inactive” each time. The Potency result in test [8], in [9], in test [10] and in test [11] was “inactive” throughout.
